Measured values as given in the supplement of paper PMC11732987, “Enantioselective OTUD7B fragment discovery through chemoproteomics screening and high-throughput optimisation” (Communications Chemistry, 2025).
Unmarked numbers belong to inactive results.

biological target: T1, USP22 (UniProt Q9UPT9); test: log2 ratio of Biotin-Ahx-Ub-VS probe labelling (fragment/DMSO); higher = less target engagement (more negative = stronger competition), active = hit call of the paper (q ≤ 0.05, log2 ratio ≤ -1); details: compound concentration: 200 uM; treatment time: 3 h
T1 sequence (whole entry): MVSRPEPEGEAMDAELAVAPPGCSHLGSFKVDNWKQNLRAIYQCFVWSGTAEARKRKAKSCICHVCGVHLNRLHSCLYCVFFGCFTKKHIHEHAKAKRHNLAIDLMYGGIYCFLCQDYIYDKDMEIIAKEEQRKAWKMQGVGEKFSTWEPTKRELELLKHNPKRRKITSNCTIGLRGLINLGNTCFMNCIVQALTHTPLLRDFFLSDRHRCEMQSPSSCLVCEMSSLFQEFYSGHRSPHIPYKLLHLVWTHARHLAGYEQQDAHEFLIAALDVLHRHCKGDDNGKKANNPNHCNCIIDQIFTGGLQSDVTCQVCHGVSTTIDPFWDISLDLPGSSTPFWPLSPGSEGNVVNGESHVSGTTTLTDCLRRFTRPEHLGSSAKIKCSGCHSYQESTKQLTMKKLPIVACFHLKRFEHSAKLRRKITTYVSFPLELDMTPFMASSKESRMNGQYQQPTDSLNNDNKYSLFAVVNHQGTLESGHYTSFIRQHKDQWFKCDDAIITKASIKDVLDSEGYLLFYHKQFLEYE
Procedure: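 Competitive ABPP in HEK293T cell lysate. Lysates were treated with each chloroacetamide fragment at 200 µM for 3 h, then with Biotin-Ahx-Ub-VS (0.5 µM, 1 h), NeutrAvidin-enriched and analysed by diaPASEF LC-MS/MS. Protein LFQ was median-normalised; average log2 ratio is fragment/DMSO from an unpaired t-test (n=3 treated, n=44 DMSO). Hits: q ≤ 0.05, log2 ratio ≤ -1, unique peptides ≥ 2.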

`O=C(CN1CCN(C(=O)CCl)CC1)Nc1cccc(F)c1` and `Cl.O=C(CN1CCN(C(=O)CCl)CC1)Nc1ccc(F)cc1` are within 0.2 log units of each other in “log2 ratio of Biotin-Ahx-Ub-VS probe labelling” value (from here on “log2 ratio”): 0.00778 for the first, 0.179 for the second.

Compared with `Cl.O=C(CCl)N1CCC(n2nc3ccccc3n2)CC1`, `N#Cc1ccccc1N1CCN(C(=O)CCl)CC1` is higher in “log2 ratio” value: -0.472 for the first, 0.0569 for the second.

Compared with `Cc1cnc2[nH]cc(CCNC(=O)CCl)c2c1`, `Cl.O=C(CCl)NCCc1ncc(F)cc1F` is higher in “log2 ratio” value: -0.375 for the first, -0.0071 for the second.

First: O=C(CCl)Nc1ccc(N2CCCC2=O)cc1
Second: CC1CN(c2ccc(NC(=O)CCl)cc2)CC(C)O1 (stereo not given)
The “log2 ratio” value of the first is higher: 0.36 for the first, -0.32 for the second.

Compared with `O=C(CCl)Nc1cccc(C(=O)N2CCSCC2)c1`, `O=C(CCl)Nc1cccc(NC(=O)c2ccccc2)c1` is higher in “log2 ratio” value: -0.0474 for the first, 0.406 for the second.

`Cc1ccn2cc(CNC(=O)CCl)nc2c1.Cl` and `Cc1cccn2cc(CCNC(=O)CCl)nc12.Cl` are within 0.2 log units of each other in “log2 ratio” value: -0.112 for the first, -0.0399 for the second.

`Cl.Cn1nccc1C(NC(=O)CCl)c1ccccc1` (stereo not given) and `CC(NC(=O)CCl)c1noc(Cc2ccccc2)n1` (stereo not given) are within 0.2 log units of each other in “log2 ratio” value: -0.153 for the first, -0.322 for the second.

First: Cc1n[nH]c(=O)c2c(NC(=O)CCl)oc(C)c12
Second: Cc1cc(CC(C)NC(=O)CCl)n[nH]1 (stereo not given)
The “log2 ratio” value of the first is lower: -0.281 for the first, 0.128 for the second.

`Cc1noc(N2CCN(C(=O)CCl)CC2)n1.Cl` and `Cl.O=C(CCl)N1CCC(Cc2nccs2)C1` (stereo not given) are within 0.2 log units of each other in “log2 ratio” value: 0.0656 for the first, 0.0323 for the second.

Compared with `O=C(CCl)N(Cc1ccsc1)C1CC1`, `Cc1ccc(CN(CCO)C(=O)CCl)cc1` is lower in “log2 ratio” value: 0.255 for the first, -0.0829 for the second.

`O=C(CCl)N1CCCCCC1c1ncon1` (stereo not given) and `NC(=O)C1CCCCN1C(=O)CCl` (stereo not given) are within 0.2 log units of each other in “log2 ratio” value: -0.0397 for the first, 0.159 for the second.

`C/C(=C\CNC(=O)CCl)c1cnn(C)c1.Cl` and `Cl.O=C(CCl)N[C@H]1C[C@@H](n2cccn2)C1` are within 0.2 log units of each other in “log2 ratio” value: 0.026 for the first, 0.044 for the second.

First: Cl.O=C(CCl)NCc1ccnc(Oc2ccccc2F)c1
Second: Cc1ccc(CC(NC(=O)CCl)c2ccccn2)cc1.Cl (stereo not given)
The “log2 ratio” value of the first is lower: -0.353 for the first, -0.153 for the second.

Compared with `O=C(CCl)Nc1ccc(Cl)c(F)c1`, `Cc1cc(Cl)ccc1NC(=O)CCl` is lower in “log2 ratio” value: -0.253 for the first, -0.467 for the second.

`O=C(CCl)NCC1(c2ccccc2)CC1` and `CC(c1ccccc1)N(C)C(=O)CCl` (stereo not given) are within 0.2 log units of each other in “log2 ratio” value: 0.0204 for the first, 0.102 for the second.

Compared with `O=C(CCl)N1CCc2ccccc2C(O)C1` (stereo not given), `O=C(CCl)N1CC=C(c2c[nH]c3ccccc23)CC1` is lower in “log2 ratio” value: -0.345 for the first, -0.57 for the second.

Going from `O=C(CCl)Nc1cc2c(cc1Cl)OCCCO2` to `NS(=O)(=O)c1ccc(Cl)c(NC(=O)CCl)c1`, the “log2 ratio” value falls from 0.133 to -0.46.

First: CCN(Cc1ccc(C#N)cc1F)C(=O)CCl
Second: N#Cc1ccc(Cl)cc1NC(=O)CCl
The “log2 ratio” value of the first is lower: -0.094 for the first, 0.184 for the second.

`CNC(=O)C1(NC(=O)CCl)CCCCC1` and `O=C(CCl)NCC(=O)N1CCCC1` are within 0.2 log units of each other in “log2 ratio” value: -0.0396 for the first, -0.00438 for the second.

`O=C(CCl)N1c2ccccc2NC(=O)C12CCCC2` and `Cc1cccc(C(CNC(=O)CCl)N2CCOCC2)c1.Cl` (stereo not given) are within 0.2 log units of each other in “log2 ratio” value: 0.00548 for the first, -0.00636 for the second.
